These results are taken from ChEMBL document CHEMBL3988442, “University of Dundee, Small-Polar-MMV Screening Library” (2021).

For this assay, the system named is Trypanosoma brucei. Nature of the assay: Trypanosoma brucei 72 hour study. Type of assay: functional, organism-based. On the set-up: scale not given: in the data most compounds retested in dose-response had high values.

Screen size: about 66,000 compounds; about 960 (1.5%) showed an effect of 50% or more. The entries come from a sample that favours strong results as a whole.

Consider `CCc1n[nH]c(C2CN(C(=O)CCn3ccccc3=O)CCO2)n1` (centres undefined), for which the “Percent Effect” value (30.3 µM, […]) is 7.899%.

`COc1cccc(-c2ccnc(C3CCNCC3)c2)c1`: the “Percent Effect” value (30.3 µM, […]) was -11.36%. Turning to `CC(=O)c1ccc(NC(=O)c2ccc3c(c2)C2(CCCCC2)CN3)cc1.O=C(O)C(F)(F)F`, under “30.3 µM, […]”, the “Percent Effect” value is recorded as -13.93%. Still for that read-out and setting: for `O=C(c1cc[nH]n1)N1CCCC(c2cc(C(F)(F)F)[nH]n2)C1` (centres undefined) the value was 17.05%; for `CO[C@H]1CCN(c2nnc(C)s2)C[C@@H]1Cc1cccc(C)c1.O=C(O)C(F)(F)F`, 100.1%; for `CNCCNc1nccc(-c2cn(C)nc2C)n1`, -7.529%. The same measure, in the same setting: in the case of `O=C(O)C(F)(F)F.O=C(O)C(F)(F)F.O=C(O)CN1CCCC2(CCN2Cc2cccc(F)c2)C1` (centres undefined) it was -49.81%; in that of `Cn1nc(C(=O)N2CCOCC2)c2c1CN(CC1CC1)C2.O=C(O)C(F)(F)F.O=C(O)C(F)(F)F`, -90.45%.

As to `C[C@@]1(O)CCN(Cc2cc[nH]n2)C[C@H]1Oc1cccc(F)c1`, the “Percent Effect” value (30.3 µM, […]) is on record as 13.98%.

As for `Cc1nc(CN2CCO[C@@H]3CN(Cc4nccs4)C[C@@H]3C2)cs1.O=C(O)C(F)(F)F.O=C(O)C(F)(F)F`, the “Percent Effect” value (30 µM, 30.03 µM) is recorded as 45.29%.

Turning to `Cc1nc(CN2CCCC(CCc3ccccc3C(F)(F)F)C2)no1` (centres undefined), the “Percent Effect” value (30.3 µM, […]) is reported as 87.44%. Take `O=C1NCC2(CCCN(Cc3ccccc3F)C2)Oc2ccccc21` (centres undefined): where the note is “30.3 µM, […]”, the “Percent Effect” value turned out to be -8.26%.

For `COc1cc2c(c(OC)c1OC)CCN(CCN1CCCCC1)CC2`, under “30 µM, 30.03 µM”, the “Percent Effect” value was -20.4%. On the same count and under the same terms, in the case of `CCn1ncc2c1C(COCC1CC1)CN(C(=O)c1ccncn1)C2.O=C(O)C(F)(F)F` (centres undefined) it was -0.6882%. As for `CN(C)C(=O)COC[C@]12COC[C@H]1CN(Cc1ccco1)C2.O=C(O)C(F)(F)F`, for the setting “30.3 µM, […]”, the “Percent Effect” value was -53.67%.

`COc1cc(N2CCC3(CCCN(Cc4ccccn4)C3)C2)ncn1.O=C(O)C(F)(F)F` (centres undefined): the “Percent Effect” value (30.3 µM, […]) is reported as -81.3%.

Turning to `N#Cc1ccc(N2CCCC3(CCN(c4cccnc4)CC3)C2)cc1.O=C(O)C(F)(F)F`, the “Percent Effect” value (30.3 µM, […]) is on record as 65.08%. `CC(=O)N(Cc1ncc(C)o1)C1CCN(Cc2ccc(F)c(F)c2)C1` (centres undefined): the “Percent Effect” value (30 µM, 30.03 µM) is recorded as -4.591%. Same read-out and setting: for `Cc1cc(C2CCCN(CC(=O)N3CCCc4ccccc43)C2)n[nH]1` (centres undefined) the value was 1.182%; for `Cc1cc(C2CCCN(CC(=O)N3CCc4ccccc43)C2)n[nH]1` (centres undefined), -0.2301%. Take `O=C(CN1CCCC(c2ccn[nH]2)C1)Nc1nc2c(s1)CCCC2` (centres undefined): where the note is “30.3 µM, […]”, the “Percent Effect” value stood at 99.87%. The same measure, in the same setting: for `O=C(CN1CCCC(c2ccn[nH]2)C1)Nc1nncs1` (centres undefined) the value was 7.116%; for `Cc1nnc(NC(=O)CN2CCCC(c3ccn[nH]3)C2)s1` (centres undefined), -16.15%.

With `Cc1cc(C2CCCN(CC(=O)Nc3nc4c(s3)CCC4)C2)n[nH]1` (centres undefined), the “Percent Effect” value (30.3 µM, […]) is recorded as 99.45%.

In the case of `O=C(O)c1cccc(CN2CCCC(c3ccn[nH]3)C2)c1` (centres undefined), the “Percent Effect” value (30.3 µM, […]) is -0.7278%. On the same count and under the same terms, for `O=C(CN1CCCC(c2ccn[nH]2)C1)Nc1nc2c(s1)CCC2` (centres undefined) the value was 99.68%.

For the compound `Cc1cc(C2CCCN(CCNS(=O)(=O)c3ccccc3)C2)n[nH]1` (centres undefined), the “Percent Effect” value is reported as 50.6% (30.3 µM, […]) and -10.85% (10 mM, 10 mM as filed; unlikely as a test dose).

Regarding `Cc1cc(C2CCCN(CCS(=O)(=O)c3ccccc3)C2)n[nH]1` (centres undefined), the “Percent Effect” value by setting is: (30.3 µM, […]) -11.09%; (10 mM, 10 mM as filed; unlikely as a test dose) -44.58%. Regarding `O=C(CN1CCCC(c2ccn[nH]2)C1)N1CCCc2ccccc21` (centres undefined), under “30 µM, 30.03 µM”, the “Percent Effect” value is listed as -60.51%. Regarding `Cc1cc(C2CCCN(CCCS(=O)(=O)c3ccccc3)C2)n[nH]1` (centres undefined), the “Percent Effect” value (30 µM, 30.03 µM) is on record as -28.48%. As to `CC(C)N1CCC2(CCNCC2)C1=O.Cl`, the “Percent Effect” value (30.3 µM, […]) is -13.71%. On the same count and under the same terms, for `Cc1cccc(CN2C(=O)CCC23CCN(c2ncc(F)cn2)CC3)n1.O=C(O)C(F)(F)F` the value was 6.517%. Consider `O=C(Nc1cnccn1)[C@H]1CO[C@H]2CCN(c3ncc(F)cn3)C[C@H]2C1.O=C(O)C(F)(F)F`, for which the “Percent Effect” value (30.3 µM, […]) was -3.537%.

Take `Cc1cccc(CN2C(=O)CCC23CCN(c2ccccn2)CC3)n1.O=C(O)C(F)(F)F.O=C(O)C(F)(F)F`: under “30.3 µM, […]”, the “Percent Effect” value is -36.28%. As to `COc1ccccc1C(=O)NCCC(=O)Nc1c(C)nn(C)c1C`, the “Percent Effect” value (30 µM, 30.03 µM) is -36.41%.

For the compound `CCC(C)C(=O)Nc1ccc2oc(=O)n(CCN(C)C)c2c1` (centres undefined), under “30 µM, 30.03 µM”, the “Percent Effect” value is -15.08%. `Cc1cn2c(n1)C(CNCC1=Cc3cc(Cl)ccc3OC1)CCC2` (centres undefined): the “Percent Effect” value (30.3 µM, […]) is recorded as 99.66%. Take `Cc1cn2c(n1)C(CNCC1=Cc3ccccc3OC1)CCC2` (centres undefined): the “Percent Effect” value (30.3 µM, […]) is 49.61%.

For the compound `Cc1cn2c(n1)C(CNCc1ccc(C)s1)CCC2` (centres undefined), under “30.3 µM, […]”, the “Percent Effect” value was -3.779%.

On to `O=C(Cc1cccc(F)c1)N1CCc2ncnc(NC3CCC3)c2CC1`, for which the “Percent Effect” value (30.3 µM, […]) is recorded as -72.72%.

As to `CN(C)C(=O)N1CCC2(CC1)CCN(c1ncccn1)C2.O=C(O)C(F)(F)F`, under “30.3 µM, […]”, the “Percent Effect” value is -41.17%. Same read-out and setting: for `Cc1ncsc1-c1nnc(C2CCN(Cc3ccc(F)cc3)CC2)o1` the value was -21.24%. Still for that read-out and setting: in the case of `Cc1ccsc1-c1nnc(C2CCN(Cc3ccc(F)cc3)CC2)o1` it was 56.66%. The same measure, in the same setting: in the case of `Cc1ncsc1-c1nnc(C2CCN(Cc3ccc(Cl)cc3)CC2)o1` it was 0.5336%; in that of `CN(C)C(=O)COCc1cncc2c1CCN(C1CCOCC1)C2.O=C(O)C(F)(F)F.O=C(O)C(F)(F)F`, -55.36%; in that of `O=C1CC(c2cccc(Cl)c2)c2snc(C(=O)O)c2N1` (centres undefined), -31.06%. In the case of `Cc1ccccc1C(=O)Nc1ccc(OC2CCN(C)CC2)cc1`, where the note is “30 µM, 30.03 µM”, the “Percent Effect” value is -8.393%. As for `CN1CCC(Oc2ccc(NC(=O)c3ccccc3Br)cc2)CC1`, the “Percent Effect” value (30 µM, 30.03 µM) was determined as 65.56%. On the same count and under the same terms, for `COc1ccccc1C(=O)Nc1ccc(OC2CCN(C)CC2)cc1` the value was -32.85%. For `Cl.O=C(NCC1CCCO1)c1cc(-c2ccncc2)c2cnccc2n1` (centres undefined), under “30.3 µM, […]”, the “Percent Effect” value is -19.01%. As for `CC1=Nc2c(c(=O)[nH]n2C(C)C)C(c2ccc3ncccc3c2)S1` (centres undefined), under “30 µM, 30.03 µM”, the “Percent Effect” value is -30.02%. The same measure, in the same setting: for `CC(Cn1cccn1)NCc1nc(-c2cccnc2)no1` (centres undefined) the value was 5.913%; for `CC(Cn1cccn1)NCc1nc(-c2cccc(Cl)c2)no1` (centres undefined), 53.11%. Consider `CC(Cn1cccn1)NCc1nc(-c2ccc3c(c2)OCO3)no1` (centres undefined), for which the “Percent Effect” value (30.3 µM, […]) is on record as -4.603%. On to `CCn1ccnc1C1CCCN(C(=O)c2sc(C)nc2C)C1` (centres undefined), for which, where the note is “30 µM, 30.03 µM”, the “Percent Effect” value is listed as -29.7%. On the same count and under the same terms, for `Cc1cc(C)nc(N2CCCC(c3nccn3CCCN(C)C)C2)c1` (centres undefined) the value was -17.07%; for `Cc1nc(N)sc1C(=O)N1CCCC(c2nccn2CCCN(C)C)C1` (centres undefined), 50.48%. In the case of `N#CCc1cccc(C(=O)N2CCN(CC(O)c3ccccc3)CC2)c1` (centres undefined), the “Percent Effect” value (30.3 µM, […]) turned out to be 6.868% and the “Percent Effect” value (10 mM, 10 mM as filed; unlikely as a test dose) is -3.185%. Take `Cc1ccc(CNCC2CCN(CC(O)c3ccccc3)CC2)o1` (centres undefined): the “Percent Effect” value (10 µM) came out at 51.2% and the “Percent Effect” value (30.3 µM, […]) is given as 70.09%. As to `Cc1ncccc1CNCC1CCN(CC(O)c2ccccc2)CC1` (centres undefined), where the note is “30 µM, 30.03 µM”, the “Percent Effect” value is reported as 36.2%. Same read-out and setting: for `Cc1noc(C)c1CNCC1CCN(CC(O)c2ccccc2)CC1` (centres undefined) the value was 39.8%.

As for `CCn1ccnc1CNCC1CCN(CC(O)c2ccccc2)CC1` (centres undefined), for the setting “30 µM, 30.03 µM”, the “Percent Effect” value came to 95.36%. As to `OC(CN1CCC(CNCc2ccccn2)CC1)c1ccccc1` (centres undefined), the “Percent Effect” value runs as follows: (10 µM) -26.34%; (30.3 µM, […]) 32.19%. As for `CCn1ccnc1CN1CCN(CC(O)c2ccccc2)CC1` (centres undefined), the “Percent Effect” value (30 µM, 30.03 µM) is reported as -18.29%.
